An excerpt weighted towards active compounds, which were near 1.2% of everything screened.
Avidin fluor: compound fluoresces at 488/530 nm on avidin beads | compound fluorescence 488/530 nm, flow cytometry; stronger effect = higher value | fluorescence (KMESF) at 10 µM | 220,000 tested, 0.38% active | AID 1775; in the data active means fluorescence above about 47
RGS4-Gao reg: modulates binding of RGS4 to human Galphao | P09471 | Multiplexed bead flow cytometry; actives lie on both sides | binding response (% of control), % at 10 µM | 220,000 tested, 0.33% active | AID 1415; in the data active means binding response below about 49% or above about 150%; inactive means in between;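 further: fluorescent Galphao activated with aluminum fluoride binding bead-coupled RGS4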
Target sequence (P09471 whole entry, looked up): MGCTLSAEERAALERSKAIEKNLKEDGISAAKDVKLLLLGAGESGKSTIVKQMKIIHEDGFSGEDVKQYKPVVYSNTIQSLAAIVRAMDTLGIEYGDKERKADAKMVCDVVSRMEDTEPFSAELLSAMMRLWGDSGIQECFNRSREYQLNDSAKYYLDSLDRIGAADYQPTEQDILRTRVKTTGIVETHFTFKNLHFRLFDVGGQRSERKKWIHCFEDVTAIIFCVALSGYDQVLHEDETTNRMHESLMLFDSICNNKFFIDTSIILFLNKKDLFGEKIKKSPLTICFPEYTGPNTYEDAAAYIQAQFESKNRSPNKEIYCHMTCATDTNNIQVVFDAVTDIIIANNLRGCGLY
RGS7-Gao reg: regulators of human RGS7-Galphao interaction | binding response (% of control), % at 10 µM | 220,000 tested, 0.35% active | Multiplexed bead flow cytometry, RGS7-Galphao binding; actives lie on both sides | P09471 | AID 1439; in the data active means binding response below about 49% or above about 150%; inconclusive means no clear call, values can overlap the other calls; inactive means in between;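 further: fluorescent Galphao held in activated GDP-AlF4 state binding bead-coupled RGS7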
GSH bead fluor: GSH bead compound fluorescence profile. 190,000 tested, 0.25% active. fluorescence (KMESF) at 10 µM. GSH beads flow cytometry, compound fluorescence 488/530 nm; stronger effect = higher value; in the data active means fluorescence above about 89;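 further: glutathione beads carrying GST-tagged Bcl family fusion proteins plus one bare bead set; values are compound well signal with DMSO vehicle wells as background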
RGS16-Gao HTS: regulators of human RGS16-Galphao interaction | O15492+P09471 | bead-based flow cytometry RGS16-Galphao binding, fluorescence; actives lie on both sides | 220,000 tested, 0.38% active | binding response (% of control), % at 10 µM | AID 1441;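 further: Galphao activated by GDP with aluminum fluoride before binding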
RGS8-Gao: modulates binding of RGS8 to human Galphao. multiplexed bead flow cytometry; actives lie on both sides. response (percent of control binding), % at 10 µM. 220,000 tested, 0.34% active. AID 1423; in the data active means response below about 60% or above about 140%; inactive means in between;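 further: Galphao activated as the GDP aluminium fluoride complex binding bead-coupled RGS8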
RGS-Gao: modulates binding between human RGS4 and Galphao; shares compounds with RGS16-Gao HTS; AID 1504; RGS4–Galpha-o binding response, % at 10 µM; multiplexed bead flow cytometry, RGS–Galpha-o binding; 1,600 tested, 99% active;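 further: fluorescently labeled Galpha-o bound to GDP with aluminium fluoride binding biotinylated RGS beads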
Biotin-avidin: interferes with biotinylated probe binding to avidin beads. inhibition, % at 10 µM. 1,700 tested, under 10 active. AID 1783. streptavidin beads, fluorescein-biotin binding, flow cytometry. shares compounds with RGS16-Gao HTS;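 active means inhibition above 50%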;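 further: median green fluorescence of gated singlet beads compared with DMSO control wells; 0% = DMSO wells and 100% = complete loss of bead fluorescence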
RGS8-Gao confirm: RGS8-Galphao interaction regulation, single point confirmation. shares compounds with RGS16-Gao HTS. bead-based flow cytometry RGS8-Galphao binding, fluorescence; actives lie on both sides. binding response (% of control), % at 10 µM. 1,700 tested, 3% active; in the data active means binding response below about 72% or above about 130%; inactive means in between;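 further: Galphao activated as GDP AlF4 complex before binding bead RGS8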
RGS7-Gao single: RGS7-Galphao interaction regulation, single point confirmation; shares compounds with RGS16-Gao HTS; bead-based flow cytometry RGS7-Galphao binding; actives lie on both sides; response (percent of control binding), % at 10 µM; 1,700 tested, 7.8% active; in the data active means response below about 75% or above about 130%; inactive means in between;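 further: fluorescent Galphao activated with GDP and aluminum fluoride binding bead-coupled RGS7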
RGS16-Gao conf: RGS16-Galphao interaction regulation, single point confirmation; shares compounds with RGS16-Gao HTS; bead-based flow cytometry, RGS16-Galphao binding; actives lie on both sides; response (% of control binding), % at 10 µM; 1,700 tested, 4% active; AID 1838; in the data active means response below about 74% or above about 130%; inactive means in between;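 further: Galphao activated as the GDP aluminium fluoride complex binding bead-coupled RGS16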
RGS4-Gao single: confirmation of regulators of human RGS4-Galphao interaction. shares compounds with RGS16-Gao HTS. RGS4-Galphao binding, multiplexed bead flow cytometry; actives lie on both sides. binding response (% of control), % at 10 µM. 1,700 tested, 4% active. AID 1840; in the data active means binding response below about 74% or above about 130%; inactive means in between
RGS19-Gao single: confirmation of regulators of human RGS19-Galphao interaction; shares compounds with RGS16-Gao HTS; bead-based flow cytometry RGS19-Galphao binding; actives lie on both sides; response (percent of control binding), % at 10 µM; 1,700 tested, 5% active; in the data active means response below about 50% or above about 160%; inactive means in between;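 further: 100% = no compound control and 0% = blank background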
Active calls of the source: *; ? = inconclusive; . = no result shown; [ ] = remark or other dose. Unless noted, how the calls were made is not given here.

SMILES | Avidin fluor | RGS4-Gao reg | RGS7-Gao reg | GSH bead fluor | RGS16-Gao HTS | RGS8-Gao | Biotin-avidin | RGS8-Gao confirm | RGS7-Gao single | RGS16-Gao conf | RGS4-Gao single | RGS19-Gao single | others
O=C(COc1ncnc2ccccc12)N1CCN(S(=O)(=O)c2ccccc2)CC1 | 12 | 98 | 99 | 21 | 89 | 99 | . | . | . | . | . | .
O=C(Nc1ccc2c(c1)OCCO2)c1coc2ccccc2c1=O | 7 | 102 | 97 | 11 | 99 | 99 | . | . | . | . | . | .
Cc1cccc(N=Cc2[nH]c3ccc(Br)c(Cl)c3c2O)c1 | 33 | 142 | 153*[activator] | 16 | 139 | 104 | . | . | . | . | . | . | RGS-Gao=142*
CC1CCCC(C)N1C(=O)c1cccc2c1-c1ccccc1/C2=N/O (configuration not stated) | 143* | 110 | 166*[activator] | 12 | 109 | 101 | 0 | 97 | 98 | 99 | 98 | 101 | RGS-Gao=110*
COc1cccc2cc(C(=O)OCC(=O)NCc3ccc4c(c3)OCO4)c(=O)oc12 | 6 | 105 | ? | . | 107 | 103 | . | . | . | . | . | .
O=C(NCc1cccnc1)c1ccc(NC(=O)c2cccc([N+](=O)[O-])c2)cc1 | 12 | 98 | 99 | 26 | 101 | 101 | . | . | . | . | . | .
O=C(O)c1ncc(Cl)c(Cl)c1Cl | 6 | 101 | ? | . | 100 | 101 | . | . | . | . | . | .
O=C1/C(=C\c2ccc(-c3ccccc3[N+](=O)[O-])o2)C(c2ccccc2)=NN1c1ccccc1 | -3 | -5.8* | 7.8* | 65 | -1.8* | 14* | -5 | 100 | 86 | 98 | 95 | 86
C=CCn1c(Cc2ccccc2)n[nH]c1=S | 8 | 96 | 93 | 13 | 9.3* | 66 | -1 | 103 | 107 | 101 | 106 | 112 | RGS-Gao=96*
COC(=O)C1(Cc2ccccc2)NC(c2ccc(F)cc2)C2C(=O)N(C)C(=O)C21 (configuration not stated) | 1 | 32* | 40* | 14 | -7.0* | 38* | 2 | 98 | 63* | 89 | 72* | 92
CC(C)n1c(-c2cccnc2)nc2cnccc21 | 32 | 122 | 121 | 17 | 214 | 140*[activator] | . | . | . | . | . | . | RGS-Gao=122*
O=C(NCC(=O)N(CC1CCCO1)C(C(=O)NC1CCCCC1)c1ccc(F)cc1)c1ccco1 (configuration not stated) | 175* | 165*[activator] | 237*[activator] | 10 | 106 | 94 | 1 | 99 | 98 | 99 | 99 | 102
Cc1c(NC(=O)COC(=O)c2ccccc2Cl)c(=O)n(-c2ccccc2)n1C | 10 | 97 | 100 | 17 | 104 | 105 | . | . | . | . | . | .
Cc1ccc(NS(=O)(=O)c2ccc(C(=O)N3CCCN(C)CC3)cc2)cc1 | 21 | 99 | 99 | 12 | 102 | 97 | . | . | . | . | . | .
